# Measured values as given in PubChem BioAssay (EPA / NIEHS).
# Results filed as inconclusive are left out. Active and inactive are the calls of the source. How the source made its calls: active means hit-call score of the fitted dose curve at least 0.9, where 1 is the maximum; inconclusive means response in the unintended direction; inactive means score below 0.9.
# What was measured:
# [1] = target: human Orphanin, Opioid Related Nociceptin Receptor 1 (ORL1), OPRL1 (gene 4987) (UniProt P41146); assay: NVS_GPCR_hORL1: NovaScreen (NVS) G Protein-Coupled Receptor Assay for human Orphanin, Opioid Related Nociceptin Receptor 1 (ORL1) (AID 2283283)
# Method in brief: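 Cell-free binding using HEK293-derived receptor protein: radioligand displacement measured by filter scintillation 1 hour after dosing. Primary testing at 25 uM in duplicate, followed by singleton concentration series up to 50 uM; DMSO served as negative control.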
# [2] = target: human Thromboxane A2 Receptor (TXA2), TBXA2R (gene 6915) (UniProt P21731); assay: NVS_GPCR_hTXA2: NovaScreen (NVS) G Protein-Coupled Receptor Assay for human Thromboxane A2 Receptor (TXA2) (AID 2283282);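 further: actives reduce bound radioligand signal relative to DMSO baseline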
# Method in brief: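 Cell-free radioligand binding with human platelet-derived receptor; 1 h after dosing, filter-based scintillation counting, loss of signal vs DMSO. Primary screen in duplicate at 25 uM.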
# [3] = target: D(1A) dopamine receptor (Homo sapiens) (UniProt P21728); assay: NVS_GPCR_hDRD1: NovaScreen (NVS) G Protein-Coupled Receptor Assay for human Dopamine Receptor D1 (DRD1) (AID 2283269)
# Method in brief: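 Extracted HEK293 DRD1 is incubated 1 h with compound and a tritiated or iodinated radioligand, then filtered and counted. Screening runs 25 uM in duplicate with on-plate positive and negative controls.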
# [4] = target: Muscarinic acetylcholine receptor M1 (Homo sapiens) (UniProt P11229); assay: NVS_GPCR_hM1: NovaScreen (NVS) G Protein-Coupled Receptor Assay for human Muscarinic, M1 Receptor (AID 2283270)
# Method in brief: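 Actives from a duplicate 25 uM single-point screen were retested in concentration series. Binding measured as displacement of a radioligand from CHO-derived receptor preparation, 1 h incubation, filtration and scintillation counting, analysed as signal loss against DMSO.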
# [5] = target: Muscarinic acetylcholine receptor M3 (Homo sapiens) (UniProt P20309); assay: NVS_GPCR_hM3: NovaScreen (NVS) G Protein-Coupled Receptor Assay for human Muscarinic, M3 Receptor (AID 2283272)
# Method in brief: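 Radioligand displacement binding on human M3 receptor in CHO-derived membranes, 1 h incubation, filter-based scintillation counting. Primary screen in duplicate at 25 uM; actives followed up in concentration series; loss of signal versus DMSO.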
# [6] = target: Muscarinic acetylcholine receptor M2 (Homo sapiens) (UniProt P08172); assay: NVS_GPCR_hM2: NovaScreen (NVS) G Protein-Coupled Receptor Assay for human Muscarinic, M2 Receptor (AID 2283273)
# Method in brief: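 CHO-expressed human M2 receptor preparation, competitive displacement of a radioligand read by filter-based scintillation counting after 1 h. Single 25 uM duplicate screen, then concentration-response follow-up of actives; DMSO baseline.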
# [7] = target: human Muscarinic, M4 Receptor, CHRM4 (gene 1132) (UniProt P08173); assay: NVS_GPCR_hM4: NovaScreen (NVS) G Protein-Coupled Receptor Assay for human Muscarinic, M4 Receptor (AID 2283274)
# Method in brief: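 Filter-based scintillation counting of radioligand bound to CHO-expressed human M4 preparations after 1 h; loss of signal fitted versus DMSO. Initial duplicate testing at 25 uM, concentration-response follow-up for actives.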
# [8] = target: Muscarinic acetylcholine receptor M5 (Homo sapiens) (UniProt P08912); assay: NVS_GPCR_hM5: NovaScreen (NVS) G Protein-Coupled Receptor Assay for human Muscarinic, M5 Receptor (AID 2283275)
# Method in brief: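 Chemicals passing a primary duplicate screen at 25 uM were run as singleton concentration series, maximum 50 uM. Displacement of a specific radioligand from CHO-extracted receptor was read by filter scintillation after 1 h, relative to DMSO.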
# [9] = target: Neuropeptide Y receptor type 2 (Homo sapiens) (UniProt P49146); assay: NVS_GPCR_hNPY2: NovaScreen (NVS) G Protein-Coupled Receptor Assay for human Neuropeptide Receptor Y2 (NPY2) (AID 2283277)
# Method in brief: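 Chemicals were first tested in duplicate at 25 uM, then actives in singleton concentration series to 50 uM. Tracer binding to SK-N-MC-derived protein measured cell-free after 1 h via filter scintillation; signal loss relative to DMSO.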
# [10] = target: rat Adrenergic, Alpha 1, Non-selective Receptor (Adra1), Adra1a (gene 29412) (UniProt P43140); assay: NVS_GPCR_rAdra1_NonSelective: NovaScreen (NVS) G Protein-Coupled Receptor Assay for rat Adrenergic, Alpha 1, Non-selective Receptor (Adra1) (AID 2283289)
# Method in brief: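 Chemicals first screened in duplicate at 25 uM, then actives tested in concentration series up to 50 uM. Binding measured as displacement of radioligand from rat forebrain membrane receptors, 1 h, filtration with scintillation readout; DMSO baseline.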
# [11] = target: human Leukotriene B4 Receptor 1 (LTB4-BLT1), LTB4R (gene 1241) (UniProt Q15722); assay: NVS_GPCR_hLTB4_BLT1: NovaScreen (NVS) G Protein-Coupled Receptor Assay for human Leukotriene B4 Receptor 1 (LTB4-BLT1) (AID 2283271)
# Method in brief: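 Cell-free human neutrophil receptor preparation, 1 h exposure, radioligand binding read by filter scintillation counting. Single 25 uM duplicate screen, then concentration series topping at 50 uM; binding loss scored against DMSO baseline.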
# [12] = target: human Neuropeptide Receptor Y1 (NPY1), NPY1R (gene 4886) (UniProt P25929); assay: NVS_GPCR_hNPY1: NovaScreen (NVS) G Protein-Coupled Receptor Assay for human Neuropeptide Receptor Y1 (NPY1) (AID 2283276)
# Method in brief: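 Displacement of specific radioligand from NPY1 receptor of SK-N-MC origin, read by filtration and scintillation after 1 h. Compounds first tested at 25 uM in duplicate, then actives in concentration series; signal loss relative to DMSO.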
# [13] = target: human Neurokinin, NK2 Receptor, TACR2 (gene 6865) (UniProt P21452); assay: NVS_GPCR_hNK2: NovaScreen (NVS) G Protein-Coupled Receptor Assay for human Neurokinin, NK2 Receptor (AID 2283278);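 further: actives reduce bound radioligand signal relative to DMSO baseline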
# Method in brief: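 Test chemicals displace a radioligand from receptor prepared from CHO cells in a cell-free format, read after 4 hours by scintillation counting on filters. Screening starts at 25 uM in duplicate, and active chemicals then go to concentration series.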
# [14] = target: human Neurotensin Receptor (NTS), NTSR1 (gene 4923) (UniProt P30989); assay: NVS_GPCR_hNTS: NovaScreen (NVS) G Protein-Coupled Receptor Assay for human Neurotensin Receptor (NTS) (AID 2283279)
# Method in brief: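 Compounds competed with a radiolabelled ligand for binding to CHO-derived human neurotensin receptor; bound signal counted after filtration, 1 h. Screened first at a single concentration of 25 uM in duplicate, then concentration series to 50 uM maximum for actives.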
# [15] = test system: rabbit Platelet Activating Factor Receptor (PAF), gene 100354046; assay: NVS_GPCR_rabPAF: NovaScreen (NVS) G Protein-Coupled Receptor Assay for rabbit Platelet Activating Factor Receptor (PAF) (AID 2283287)
# Method in brief: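 Rabbit platelet membrane preparation; radioligand displacement read by filter-based scintillation counting 1 h after dosing, loss of signal versus DMSO. Primary screen in duplicate at 25 uM, actives followed up in concentration series.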
# [16] = test system: 5-hydroxytryptamine receptor 2C (pig); assay: NVS_GPCR_p5HT2C: NovaScreen (NVS) G Protein-Coupled Receptor Assay for pig Serotonin, 5-Hydroxytryptamine Receptor 2C (5HT2C) (AID 2283288)
# Method in brief: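 Radioligand displacement on membranes from pig choroid plexus, detected by filter scintillation counting after 1 h. Tested first at a single 25 uM in duplicate, then in concentration-response for actives; DMSO served as baseline.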
# [17] = target: rat Serotonin, 5-Hydroxytryptamine Receptor 1 (5HT1), Non-Selective Binding, Htr1a (gene 24473) (UniProt P19327); assay: NVS_GPCR_r5HT1_NonSelective: NovaScreen (NVS) G Protein-Coupled Receptor Assay for rat Serotonin, 5-Hydroxytryptamine Receptor 1 (5HT1), Non-Selective Binding (AID 2283286)
# Method in brief: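 Binding of a radioligand to rat cortex membranes is read by filtration and scintillation counting after 1 h. Compounds were screened at 25 uM in duplicate. Actives were then titrated to a top of 50 uM. DMSO is the baseline.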
# [18] = target: human Opioid Receptor Delta 1 (Opiate D1), OPRD1 (gene 4985) (UniProt P41143); assay: NVS_GPCR_hOpiate_D1: NovaScreen (NVS) G Protein-Coupled Receptor Assay for human Opioid Receptor Delta 1 (Opiate D1) (AID 2283280)
# Method in brief: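 Membrane preparations from CHO cells bearing the human receptor were incubated 1 h with test chemical, and bound radioligand was counted after filtration. Actives from 25 uM duplicate screening were retested in concentration-response.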
# Chain of D(1A) dopamine receptor (Homo sapiens) (P21728 whole entry, looked up): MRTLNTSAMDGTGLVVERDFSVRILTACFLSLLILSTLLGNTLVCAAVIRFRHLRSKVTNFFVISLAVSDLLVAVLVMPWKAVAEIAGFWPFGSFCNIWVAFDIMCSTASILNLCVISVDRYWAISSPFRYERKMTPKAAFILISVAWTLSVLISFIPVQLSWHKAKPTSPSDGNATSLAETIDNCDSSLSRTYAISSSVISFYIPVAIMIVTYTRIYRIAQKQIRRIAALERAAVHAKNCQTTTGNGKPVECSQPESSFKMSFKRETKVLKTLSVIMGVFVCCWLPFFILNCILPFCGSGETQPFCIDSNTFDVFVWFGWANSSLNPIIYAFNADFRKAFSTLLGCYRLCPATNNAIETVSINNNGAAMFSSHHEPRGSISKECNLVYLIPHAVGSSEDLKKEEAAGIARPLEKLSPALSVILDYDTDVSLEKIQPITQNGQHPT
# Chain of Muscarinic acetylcholine receptor M3 (Homo sapiens) (P20309 whole entry, looked up): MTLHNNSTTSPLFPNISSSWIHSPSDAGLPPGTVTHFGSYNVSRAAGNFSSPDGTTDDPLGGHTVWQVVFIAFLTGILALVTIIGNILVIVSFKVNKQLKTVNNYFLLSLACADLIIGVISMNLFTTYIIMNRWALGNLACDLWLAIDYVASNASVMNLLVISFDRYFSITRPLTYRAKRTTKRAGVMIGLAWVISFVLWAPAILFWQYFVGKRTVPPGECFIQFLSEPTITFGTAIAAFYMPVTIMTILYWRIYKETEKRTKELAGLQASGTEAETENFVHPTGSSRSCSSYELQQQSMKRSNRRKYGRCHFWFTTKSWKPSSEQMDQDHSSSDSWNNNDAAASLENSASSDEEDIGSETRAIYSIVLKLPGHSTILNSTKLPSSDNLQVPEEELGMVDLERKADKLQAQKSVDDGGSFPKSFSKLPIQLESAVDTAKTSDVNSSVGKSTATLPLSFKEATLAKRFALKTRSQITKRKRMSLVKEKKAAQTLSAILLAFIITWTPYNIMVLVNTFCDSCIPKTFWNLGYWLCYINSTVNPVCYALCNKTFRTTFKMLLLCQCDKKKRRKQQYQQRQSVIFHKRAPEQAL
# Chain of human Leukotriene B4 Receptor 1 (LTB4-BLT1), LTB4R (gene 1241) (Q15722 whole entry, looked up): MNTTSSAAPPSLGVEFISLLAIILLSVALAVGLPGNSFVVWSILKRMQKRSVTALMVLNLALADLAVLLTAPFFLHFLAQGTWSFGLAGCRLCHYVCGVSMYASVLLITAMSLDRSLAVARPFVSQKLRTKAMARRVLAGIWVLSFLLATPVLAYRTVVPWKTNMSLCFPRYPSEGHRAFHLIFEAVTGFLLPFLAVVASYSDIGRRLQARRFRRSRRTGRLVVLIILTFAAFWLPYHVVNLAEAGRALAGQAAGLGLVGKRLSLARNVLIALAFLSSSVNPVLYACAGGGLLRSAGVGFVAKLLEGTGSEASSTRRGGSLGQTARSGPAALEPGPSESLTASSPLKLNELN
# Chain of human Muscarinic, M4 Receptor, CHRM4 (gene 1132) (P08173 whole entry, looked up): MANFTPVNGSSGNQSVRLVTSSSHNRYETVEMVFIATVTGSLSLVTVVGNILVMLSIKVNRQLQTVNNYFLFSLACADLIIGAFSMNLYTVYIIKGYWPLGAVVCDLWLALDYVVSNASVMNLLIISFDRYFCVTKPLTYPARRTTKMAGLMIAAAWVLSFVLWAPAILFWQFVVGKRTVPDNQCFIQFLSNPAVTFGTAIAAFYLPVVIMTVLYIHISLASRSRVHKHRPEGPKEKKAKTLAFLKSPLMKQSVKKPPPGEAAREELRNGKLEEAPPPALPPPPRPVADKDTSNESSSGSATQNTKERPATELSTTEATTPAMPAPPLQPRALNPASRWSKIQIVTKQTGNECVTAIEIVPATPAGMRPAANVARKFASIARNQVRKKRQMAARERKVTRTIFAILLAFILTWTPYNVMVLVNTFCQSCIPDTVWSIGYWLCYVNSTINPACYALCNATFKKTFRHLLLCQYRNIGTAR
# Chain of rat Adrenergic, Alpha 1, Non-selective Receptor (Adra1), Adra1a (gene 29412) (P43140 whole entry, looked up): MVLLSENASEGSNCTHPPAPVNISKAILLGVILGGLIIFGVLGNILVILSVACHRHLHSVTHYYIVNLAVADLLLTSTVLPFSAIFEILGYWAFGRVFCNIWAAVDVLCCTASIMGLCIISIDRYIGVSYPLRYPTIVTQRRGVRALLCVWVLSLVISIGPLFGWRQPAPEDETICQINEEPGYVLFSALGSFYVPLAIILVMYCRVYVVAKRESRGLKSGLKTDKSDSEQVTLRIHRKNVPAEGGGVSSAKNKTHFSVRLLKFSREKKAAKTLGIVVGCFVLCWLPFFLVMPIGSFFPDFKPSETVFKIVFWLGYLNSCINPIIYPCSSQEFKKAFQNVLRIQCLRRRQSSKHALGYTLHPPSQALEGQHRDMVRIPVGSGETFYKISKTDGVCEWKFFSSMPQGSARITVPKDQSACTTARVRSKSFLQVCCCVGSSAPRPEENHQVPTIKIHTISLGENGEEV
# Chain of human Thromboxane A2 Receptor (TXA2), TBXA2R (gene 6915) (P21731 whole entry, looked up): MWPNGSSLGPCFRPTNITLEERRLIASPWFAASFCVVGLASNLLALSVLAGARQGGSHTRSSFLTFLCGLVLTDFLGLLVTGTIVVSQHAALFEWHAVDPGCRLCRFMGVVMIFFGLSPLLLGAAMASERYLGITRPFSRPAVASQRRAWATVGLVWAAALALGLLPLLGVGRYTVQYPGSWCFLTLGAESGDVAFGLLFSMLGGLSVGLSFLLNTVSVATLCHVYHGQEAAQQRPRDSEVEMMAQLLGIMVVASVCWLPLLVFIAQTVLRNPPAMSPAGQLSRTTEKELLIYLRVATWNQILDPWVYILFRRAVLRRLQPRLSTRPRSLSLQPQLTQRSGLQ
# Chain of human Neurokinin, NK2 Receptor, TACR2 (gene 6865) (P21452 whole entry, looked up): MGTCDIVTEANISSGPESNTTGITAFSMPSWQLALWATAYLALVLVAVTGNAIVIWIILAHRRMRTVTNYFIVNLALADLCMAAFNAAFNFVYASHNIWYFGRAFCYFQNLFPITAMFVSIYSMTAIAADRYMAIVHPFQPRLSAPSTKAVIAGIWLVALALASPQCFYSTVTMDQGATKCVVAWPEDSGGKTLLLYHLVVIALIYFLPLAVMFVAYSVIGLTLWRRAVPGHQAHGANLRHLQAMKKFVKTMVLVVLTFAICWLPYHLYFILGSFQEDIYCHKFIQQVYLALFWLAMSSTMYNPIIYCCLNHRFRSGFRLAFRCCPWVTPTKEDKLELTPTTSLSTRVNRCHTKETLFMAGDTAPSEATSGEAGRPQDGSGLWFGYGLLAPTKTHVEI
# Chain of Muscarinic acetylcholine receptor M2 (Homo sapiens) (P08172 whole entry, looked up): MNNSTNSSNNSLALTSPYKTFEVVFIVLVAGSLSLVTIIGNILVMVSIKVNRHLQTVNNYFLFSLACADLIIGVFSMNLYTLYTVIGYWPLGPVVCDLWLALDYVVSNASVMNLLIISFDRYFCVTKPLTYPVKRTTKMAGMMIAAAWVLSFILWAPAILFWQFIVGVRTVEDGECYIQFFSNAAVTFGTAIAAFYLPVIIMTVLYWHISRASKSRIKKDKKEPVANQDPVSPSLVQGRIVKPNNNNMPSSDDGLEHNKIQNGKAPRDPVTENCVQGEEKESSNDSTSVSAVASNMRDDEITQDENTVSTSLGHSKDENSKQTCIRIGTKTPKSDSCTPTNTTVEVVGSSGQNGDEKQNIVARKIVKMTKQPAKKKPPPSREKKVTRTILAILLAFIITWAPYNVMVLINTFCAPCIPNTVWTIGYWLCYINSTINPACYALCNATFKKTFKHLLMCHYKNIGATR
# Chain of rat Serotonin, 5-Hydroxytryptamine Receptor 1 (5HT1), Non-Selective Binding, Htr1a (gene 24473) (P19327 whole entry, looked up): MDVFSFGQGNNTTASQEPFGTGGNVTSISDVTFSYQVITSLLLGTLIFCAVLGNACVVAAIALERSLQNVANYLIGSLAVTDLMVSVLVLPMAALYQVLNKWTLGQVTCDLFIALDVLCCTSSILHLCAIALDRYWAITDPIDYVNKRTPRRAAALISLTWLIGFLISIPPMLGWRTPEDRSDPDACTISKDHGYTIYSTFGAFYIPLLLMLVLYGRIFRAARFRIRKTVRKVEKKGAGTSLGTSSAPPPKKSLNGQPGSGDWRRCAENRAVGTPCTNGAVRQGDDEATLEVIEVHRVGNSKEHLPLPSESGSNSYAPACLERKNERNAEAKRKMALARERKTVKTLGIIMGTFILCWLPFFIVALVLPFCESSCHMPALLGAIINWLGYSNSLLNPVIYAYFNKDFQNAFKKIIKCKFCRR
# Chain of Muscarinic acetylcholine receptor M1 (Homo sapiens) (P11229 whole entry, looked up): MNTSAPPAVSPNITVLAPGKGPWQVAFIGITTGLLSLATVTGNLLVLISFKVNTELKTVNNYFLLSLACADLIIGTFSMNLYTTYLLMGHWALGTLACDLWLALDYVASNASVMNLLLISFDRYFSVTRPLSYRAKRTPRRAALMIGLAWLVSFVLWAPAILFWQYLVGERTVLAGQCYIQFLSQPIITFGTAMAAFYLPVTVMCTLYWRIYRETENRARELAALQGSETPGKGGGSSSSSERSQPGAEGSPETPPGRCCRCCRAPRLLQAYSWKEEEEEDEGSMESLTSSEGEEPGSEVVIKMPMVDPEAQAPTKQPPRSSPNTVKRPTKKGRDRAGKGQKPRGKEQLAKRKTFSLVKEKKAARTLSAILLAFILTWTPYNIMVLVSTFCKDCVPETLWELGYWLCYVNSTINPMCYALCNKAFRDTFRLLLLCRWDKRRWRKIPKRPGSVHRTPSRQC
# Chain of human Neuropeptide Receptor Y1 (NPY1), NPY1R (gene 4886) (P25929 whole entry, looked up): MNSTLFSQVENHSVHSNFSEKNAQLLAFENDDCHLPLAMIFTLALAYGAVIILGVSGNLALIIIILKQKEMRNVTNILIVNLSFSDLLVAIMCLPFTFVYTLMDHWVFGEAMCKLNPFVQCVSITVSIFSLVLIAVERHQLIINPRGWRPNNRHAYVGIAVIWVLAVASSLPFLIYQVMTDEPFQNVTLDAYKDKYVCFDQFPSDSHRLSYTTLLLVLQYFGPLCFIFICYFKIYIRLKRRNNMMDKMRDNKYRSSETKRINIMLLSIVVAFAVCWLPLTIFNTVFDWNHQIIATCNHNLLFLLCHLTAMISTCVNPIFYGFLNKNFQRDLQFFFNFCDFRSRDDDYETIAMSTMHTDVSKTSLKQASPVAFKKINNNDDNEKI
compound,measurement,setting,value
OCCOCCOCCO,outcome,[1],inactive
CCCCOC(=O)c1ccccc1,outcome,[2],inactive
COc1cc(C(C)C)c2c(c1)S(=O)(=O)N(COc1cc(=O)n3cccc(OCCN4CCCCC4)c3n1)C2=O,AC50,[3],6.25 µM (active)
same,AC50,[4],2 µM (active)
same,AC50,[5],8.91 µM (active)
same,AC50,[6],0.681 µM (active)
same,AC50,[7],3.98 µM (active)
same,AC50,[8],3.71 µM (active)
same,AC50,[9],0.84 µM (active)
same,AC50,[10],3.1 µM (active)
NC(N)=O,outcome,[11],inactive
CCN(CC)C(=S)SSC(=S)N(CC)CC,AC50,[12],17.5 µM (active)
same,AC50,[13],1.35 µM (active)
same,AC50,[1],14 µM (active)
CCCCCCCCN(C)C,AC50,[14],16.7 µM (active)
OCc1c[nH]c2ccccc12,AC50,[13],19.7 µM (active)
same,outcome,[2],inactive
Cc1nccn1-c1ccc(Sc2cccc(C3(C(N)=O)CCOCC3)c2)cc1,AC50,[4],7.4 µM (active)
same,outcome,[5],inactive
same,AC50,[6],6.6 µM (active)
same,AC50,[7],6.73 µM (active)
same,outcome,[8],inactive
same,AC50,[15],15.8 µM (active)
OCC(CO)(CO)CO,outcome,[11],inactive
CCCCCCCCCC,outcome,[3],inactive
same,outcome,[6],inactive
same,outcome,[7],inactive
same,outcome,[12],inactive
same,outcome,[13],inactive
same,outcome,[15],inactive
same,outcome,[16],inactive
O=c1[nH]cnc2c1ncn2[C@H]1CC[C@@H](CO)O1,outcome,[3],inactive
CCCCCCCC1CCC(=O)O1 (stereo unspecified),outcome,[11],inactive
same,outcome,[17],inactive
CC[C@H](C)C(=O)O[C@H]1C[C@H](O)C=C2C=C[C@H](C)[C@H](CC[C@@H](O)C[C@@H](O)CC(=O)O)[C@H]21,outcome,[2],inactive
NNC(=O)c1ccncc1,AC50,[13],2.18 µM (active)
O=S(=O)(O)c1ccc(N=Nc2c(O)ccc3cc(S(=O)(=O)O)ccc23)cc1,AC50,[3],38.4 µM (active)
same,outcome,[5],inactive
same,outcome,[7],inactive
same,AC50,[17],12.4 µM (active)
same,outcome,[10],inactive
Cc1ncc([C@@H](CCCCCCc2ccc3c(n2)NCCC3)CC(=O)O)cn1,AC50,[6],19.2 µM (active)
same,outcome,[18],inactive
CCc1ccc(O)c(C(C)(C)C)c1,outcome,[10],inactive
CCCOc1ccc(S(=O)(=O)N2CCN(CC)CC2)cc1-c1nc2c(CC)n(Cc3ccccn3)nc2c(=O)[nH]1,AC50,[15],6.42 µM (active)
same,AC50,[10],0.402 µM (active)
